Test results from PubChem BioAssay AID1259421 (Broad Institute, 2018).
Values joined by “and” are separate entries in the source; they are usually repeats but may differ in a detail not shown here. Equal values may be shown once. In all, about 6,400 compounds went through this assay and about 610 (9.5%) were called active. No stated cut-off is given here; in the data, active means activity change below about -70%; inconclusive means no clear call, values can overlap the other calls; inactive means above that. The full list was thinned out, with actives kept by preference. The source holds several records for some structures; these can differ, active in one and inactive in another.

Assay: T. gondii ME49Luc in HeLa cells, luciferase assay, 72 h, no IFN-y (AID 1259421)
Conditions: stronger effect = lower value, concentration not given here

Compound | activity change, negative = inhibition
CNC(=O)[C@@H](NC(=O)[C@H](CC(C)C)[C@H](O)C(=O)NO)C(C)(C)C | 11.5% (inactive)
Clc1cccc2c1CN(C1=NCCN1)C2 | 4.53% (inactive) and 6.96% (inactive)
Cc1nc2c(c(=O)[nH]1)CSCC2 | -9.85% (inactive)
CC(C)(C(=O)O)c1ccc(C(O)CCCN2CCC(C(O)(c3ccccc3)c3ccccc3)CC2)cc1 (stereo unspecified) | 4.73% (inactive) and 3.69% (inactive)
CC(=O)[C@@]12O[C@](C)(c3ccccc3)O[C@@H]1CC1C3CCC4=CC(=O)CC[C@]4(C)C3CC[C@@]12C (stereo partly specified) | -11.3% (inactive)
CCCCCCCC/C=C/CCCCCCCC(=O)NCCO | -10.5% (inactive)
CN1CCCC(CN2c3ccccc3Sc3ccccc32)C1 (stereo unspecified) | 11.8% (inactive) and 21.2% (inactive)
CCCc1c(OCC(O)COc2ccc3c(=O)cc(C(=O)O)oc3c2CCC)ccc(C(C)=O)c1O (stereo unspecified) | 10.3% (inactive) and -5.08% (inactive)
CC(C)(C)c1cnc(CSc2cnc(NC(=O)C3CCNCC3)s2)o1 | -71.7% (active)
C[C@@H]1CC2C3C[C@H](F)C4=CC(=O)C=C[C@]4(C)[C@@]3(F)[C@@H](O)C[C@]2(C)[C@@]1(O)C(=O)CO (stereo partly specified) | 1.95% (inactive)
COC(=O)C1C(O)CCC2CN3CCc4c([nH]c5ccccc45)C3CC21 (stereo unspecified) | 6.81% (inactive)
C=CCN1CCN(c2nc3ccccc3nc2C#N)CC1 | -7.28% (inactive) and 5.54% (inactive)
CCOC(=O)c1cnc2oc3ccc(O)cc3c2c1-c1ccccc1 | 6.27% (inactive)
CC(=O)OCC(=O)[C@@]1(O)[C@H](OC(C)=O)CC2C3CCC4=CC(=O)C=C[C@]4(C)[C@@]3(F)[C@@H](O)C[C@@]21C (stereo partly specified) | -7.39% (inactive)
COc1c(N2C[C@@H]3CCCN[C@@H]3C2)c(F)cc2c(=O)c(C(=O)O)cn(C3CC3)c12 | -7.38% (inactive)
COc1cc(N2CCC(N)CC2)ccc1Nc1ncc(Cl)c(-c2c[nH]c3ccccc23)n1 | -81% (active)
CCCCCCCCN=c1ccn(CCCCCCCCCCn2ccc(=NCCCCCCCC)cc2)cc1 | -74.7% (active)
Nc1ncnc2c1c(-c1cccc(OCc3ccccc3)c1)cn2C1CC(CN2CCCC2)C1 (stereo unspecified) | -69.4% (inactive)
O[C@H](CNC[C@@H](O)[C@H]1CCc2cc(F)ccc2O1)[C@@H]1CCc2cc(F)ccc2O1 | 9.73% (inactive)
C#C[C@]1(OC(C)=O)CCC2C3CCC4=C/C(=N/O)CCC4C3CC[C@@]21CC (stereo partly specified) | -84.7% (active)
CC(=O)O[C@@H]1CC2C(C)(C)C(=O)C3OC3[C@]2(C)C2CC[C@@]3(C)[C@H](c4ccoc4)OC(=O)C4OC43[C@@]21C (stereo partly specified) | 26.1% (inactive)

Compound | activity change, negative = inhibition
C#Cc1cccc(Nc2ncnc3cc(OC)c(OCCCCCCC(=O)NO)cc23)c1 | -82.6% (active)
Cc1cc(/C(=C\Nc2ccc(Cl)cc2)C(=O)Nc2ccc(Cl)cc2)on1 | 18.7% (inactive)
CN(C)c1ccc(C(=C2C=CC(=[N+](C)C)C=C2)c2ccc(N(C)C)cc2)cc1 | -90.8% (active) and -81% (active)
O=C(c1c(O)c2ccc(Cl)cc2[nH]c1=O)C1CC1 | 3.48% (inactive) and 5.32% (inactive)
C[C@]12CC[C@H]3[C@@H](CCC4=CC(=O)CC[C@@]43C)[C@@H]1CC[C@@H]2C(=O)CO | -83.1% (active)
O=C(/C=C/c1ccc(O)c(O)c1)O[C@@H]1C[C@](OC(=O)/C=C/c2ccc(O)c(O)c2)(C(=O)O)C[C@@H](O)[C@H]1O | 2.12% (inactive)
CC1CNc2c(cccc2S(=O)(=O)N[C@@H](CCCN=C(N)N)C(=O)N2CC[C@@H](C)C[C@@H]2C(=O)O)C1 (stereo partly specified) | 9.02% (inactive)
O=C1c2cccc(O)c2C(=O)c2c(O)cccc21 | 3.71% (inactive) and 0.722% (inactive)
c1ccc(CNc2ncnc3nc[nH]c23)cc1 | 9.71% (inactive) and 7.45% (inactive)
CO[C@H]1C(=O)[C@@]2(C)[C@H]([C@@H](OC(=O)c3ccccc3)[C@@]3(O)C[C@H](OC(=O)[C@H](O)[C@@H](NC(=O)OC(C)(C)C)c4ccccc4)C(C)=C1C3(C)C)[C@]1(OC(C)=O)CO[C@@H]1C[C@H]2OC | -82.6% (active)
CC(=O)O[C@@H]1CC[C@@]2(C)C(C[C@@H](OC(C)=O)[C@@]3(C)C4=CC(=O)O[C@@H](c5ccoc5)[C@]4(C)CCC23)C1(C)C (stereo partly specified) | 12.5% (inactive)
CCN(CC)CCOc1ccc(Cc2ccccc2)cc1 | 5.6% (inactive) and 13.5% (inactive)
CC1(c2ccccc2)OC(C(=O)O)=CC1=O (stereo unspecified) | 15.7% (inactive)
CC1=CC(=O)C2C(C)(C)CCC[C@]2(C)[C@@]1(O)CCc1ccoc1 (stereo partly specified) | 1.47% (inactive)
FC(F)OC(Cl)C(F)(F)F (stereo unspecified) | 4.04% (inactive)
C[C@H]1[C@H](C)CC[C@]2(C(=O)O)CC[C@]3(C)C(=CC[C@@H]4[C@@]5(C)C[C@@H](O)[C@H](O)[C@@](C)(CO)[C@@H]5CC[C@]43C)[C@H]12 | -67.1% (inactive) and -6.04% (inactive)
CC(=O)OC[C@H]1O[C@@](COC(C)=O)(O[C@H]2O[C@H](COC(C)=O)[C@@H](OC(C)=O)[C@H](OC(C)=O)[C@H]2OC(C)=O)[C@@H](OC(C)=O)[C@@H]1OC(C)=O | 4.98% (inactive)
O=C(/C=C/c1ccccc1)c1ccc(O)cc1O | 65.1% (inactive)
CO/N=C(/C(=O)N[C@@H]1C(=O)N2C(C(=O)O)=C(C[n+]3cccc4c3CCC4)CS[C@H]12)c1csc(N)n1 | 14.5% (inactive)
CC(=O)Nc1ccc(C(=O)Nc2ccccc2N)cc1 | 31.2% (inactive) and 45.5% (inactive)
CC(=O)O[C@@H]1CC[C@@]2(C)C(CC[C@]3(C)C2C(=O)C=C2[C@@H]4[C@@H](C)[C@H](C)CC[C@]4(C)CC[C@]23C)[C@@]1(C)C(=O)O (stereo partly specified) | -14.9% (inactive)

Compound | activity change, negative = inhibition
CC(=O)O[C@H]1C[C@@]2(C)[C@@H](C[C@@H](O)[C@H]3[C@@]4(C)CC[C@@H](O)[C@@H](C)C4CC[C@@]32C)/C1=C(/CCC=C(C)C)C(=O)O (stereo partly specified) | -17.8% (inactive)
O=S(=O)(O)c1ccc(O)cc1 | 0.395% (inactive)
O=C(O)c1cccnc1Nc1cccc(C(F)(F)F)c1 | 5.33% (inactive) and 7.04% (inactive)
O=C1c2c(O)ccc(O)c2C(=O)c2c(NCCNCCO)ccc(NCCNCCO)c21 | -73.8% (active) and -3.38% (inactive)
CS/C(N)=C(C#N)/C(C#N)=C(\N)SC | 1.99% (inactive) and 0.209% (inactive)
C#C[C@]1(O)CCC2C3CCC4=CC(=O)CC[C@@H]4C3CC[C@@]21C (stereo partly specified) | -91% (active)
Cc1cc(-c2ncc(CC(=O)Nc3ccc(-c4cnccn4)cn3)cc2C)ccn1 | 5% (inactive)
C[N+](C)(C)[C@@H](Cc1c[nH]c(=S)[nH]1)C(=O)O | 3.37% (inactive)
CON=C1C[C@]2(C[C@@H]3C[C@@H](C/C=C(\C)C[C@@H](C)/C=C/C=C4\CO[C@@H]5[C@H](O)C(C)=C[C@@H](C(=O)O3)[C@]45O)O2)O[C@H](/C(C)=C/C(C)C)[C@H]1C | -67.7% (inactive)
C[C@H]1O[C@@H](O[C@H]2[C@@H](O)C[C@H](O[C@H]3[C@@H](O)C[C@H](O[C@H]4CC[C@]5(C)C6CC[C@]7(C)[C@@H](C8=CC(=O)OC8)CC[C@]7(O)C6CC[C@@H]5C4)O[C@@H]3C)O[C@@H]2C)C[C@H](O)[C@@H]1O (stereo partly specified) | -83.2% (active) and -93.3% (active)
CN(C)Cc1ccc(S(=O)(=O)n2ccc(/C=C/C(=O)NO)c2)cc1 | -84.8% (active)
COc1cc2c(cc1OC(C)C)[C@H](c1ccc(Cl)cc1)N(c1ccc(N(C)CC3CCC(N4CCN(C)C(=O)C4)CC3)cc1)C(=O)C2 (stereo partly specified) | -56.4% (inactive)
CC1(C)Oc2ccc(C#N)cc2C(N2CCCC2=O)C1O (stereo unspecified) | 4.23% (inactive)
COc1ccc(Cn2ccc3ccc(C(=O)NO)cc32)cc1 | 1.1% (inactive)
CC[C@@H](C(=O)[C@@H](C)[C@@H](O)[C@H](C)[C@@H]1O[C@@H]([C@@H](CC)C(=O)O)CC[C@@H]1C)[C@H]1OC2(C=C[C@@H](O)[C@]3(CC[C@@](C)(C4CC[C@](O)(CC)[C@H](C)O4)O3)O2)[C@H](C)C[C@@H]1C (stereo partly specified) | -90.6% (active)
CCN(CC)c1ccc(/C=N/NC(=O)c2ccc(O)cc2)cc1 | 29.5% (inactive) and 44.8% (inactive)
CCCCC[C@H](O)/C=C/C=C\C/C=C\C/C=C\CCCC(=O)O | -37.7% (inactive)
O=C(CCCN1CCC(O)(c2cccc(C(F)(F)F)c2)CC1)c1ccc(F)cc1 | 30.3% (inactive)
COc1ccc(NC(=O)c2ccc(-c3ccc(-c4noc(C)n4)cc3C)cc2)cc1N1CCN(C)CC1 | -78.7% (active) and -44.9% (inactive)
O=C(C(c1ccccc1)c1ccccc1)N1CCN(CC(O)COc2cccc3ncccc23)CC1 (stereo unspecified) | 10.1% (inactive)
N#C/C(=C1/SCC(c2ccccc2Cl)S1)n1ccnc1 (stereo unspecified) | 12.5% (inactive)

Compound | activity change, negative = inhibition
NC(=O)c1ccc(I)c([N+](=O)[O-])c1 | 13.7% (inactive)
Nc1ncnc2c1ncn2CCOCP(=O)(O)O | 5.36% (inactive)
Cc1ccc(C(=O)Nc2ccc(CN3CCN(C)CC3)c(C(F)(F)F)c2)cc1C#Cc1cnc2[nH]ncc2c1 | -89.3% (active)
COc1cc2ncnc(Nc3cccc(Cl)c3)c2cc1OC | -46.3% (inactive)
CCCCCCCCNC[C@@H](O)[C@H](O)[C@@H](O)[C@@H](O)CO | 17.8% (inactive)
CO/N=C(\C(=O)N[C@@H]1C(=O)N2C(C(=O)O)=C(CSC(=O)c3ccco3)CS[C@H]12)c1csc(N)n1 | 17.6% (inactive) and -30.2% (inactive)
CC(C)=CCOc1cc2oc(=O)ccc2cc1O | -2.69% (inactive)
Clc1ccc(C(Cn2ccnc2)OCc2ccsc2Cl)c(Cl)c1 (stereo unspecified) | -28.7% (inactive) and -2.79% (inactive)
NC1(C(=O)O)CC1 | 13.6% (inactive)
CN[C@@H]1C(OC2[C@H](O[C@H]3[C@H](O)[C@@H](O)[C@H](N=C(N)N)[C@@H](O)[C@@H]3N=C(N)N)OC(C)[C@]2(O)CO)OC(CO)C(O)C1O (stereo partly specified) | 3.82% (inactive)
O=c1c(OC2OC(CO)C(O)C(O)C2O)c(-c2ccc(O)c(O)c2)oc2cc(O)cc(O)c12 (stereo unspecified) | -1.42% (inactive)
CN(C)CCCO[C@H]1[C@@H](C(O)CO)OC2OC(C)(C)O[C@@H]21 (stereo partly specified) | 4.68% (inactive)
CC1(O)C(O)C(CO)OC1n1ccc(N)nc1=O (stereo unspecified) | 27.1% (inactive)
NC(=O)c1ccc(-c2nc(-c3ccc4c(c3)OCO4)c(-c3ccccn3)[nH]2)cc1 | -37% (inactive)
O=C(/C=C/c1ccccc1)NC(NC(=S)Nc1cccc2cccnc12)C(Cl)(Cl)Cl (stereo unspecified) | 0.586% (inactive)
CCN(CC)CCOc1ccc(/C(=C(\Cl)c2ccccc2)c2ccccc2)cc1 | -69.8% (inactive) and -52.9% (inactive)
CCC1(C)OC(=O)N(C)C1=O (stereo unspecified) | -5.39% (inactive)
Nc1c(Br)cc(Br)cc1CNC1CCC(O)CC1 (stereo unspecified) | 2.89% (inactive) and 3.02% (inactive)
